Hits are enriched below; roughly 11% of the tested compounds scored in any of these assays.
3T3 cytotox: NIH 3T3 cell cytotoxicity | NIH 3T3 viability, CellTiter-Glo ATP luminescence, 48-72 h | Potency, µM (series often up to 96.7 µM), for the others: at the top dose activity change, negative = cytotoxicity, most hits filed as inhibitors | 94,000 compounds, 4.3% hits; further: nearly all actives have a fitted effect of over 55% in size
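Cells were seeded at 400 per well, treated with pin-transferred compound, and kept 48 or 72 hr at 37 °C before CellTiter-Glo addition and luminescence imaging of cellular ATP.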
FLuc inh: blocks purified firefly luciferase enzyme activity | P08659 | purified P. pyralis luciferase, luminescence, biochemical | Potency, µM (series often up to 115 µM), most hits filed as inhibitors | 76,000 compounds, 2.5% hits; further: nearly all actives have a fitted effect of over 65% in size
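Biochemical qHTS: compound (6-point titration) added to 10uM D-luciferin plus 10uM ATP in Tris acetate pH 7.5 buffer with Mg, Tween-20 and BSA, then purified enzyme at 10nM; light output imaged.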
HEK293 tox: kills HEK 293 cells | HEK 293 viability, ATP luminescence (CellTiter-Glo), 48-72 h | Potency, µM (doses to about 115 µM), for inactives: at the top dose activity change, negative = cytotoxicity, hits mostly inhibitors | 94,000 compounds, 6.6% hits | AID 1345083; further: nearly all actives have a fitted effect of over 60% in size
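qHTS cytotoxicity; HEK 293, 250 cells/well; compound pinned; 48 or 72 hr, 37 degree Celsius, 5% CO2, 95% humidity; CellTiter-Glo, 10 min RT; luminescence (ATP).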
hNpr1 antagonist: antagonists of human natriuretic peptide receptor Npr1; P16066; 76,000 compounds, 1.6% hits; Potency, µM (doses to about 46.3 µM), for the others: top-dose activity change, negative = inhibition, actives largely listed as inhibitors; HEK293 hNpr1 GloSensor cGMP, ANP-stimulated luminescence; calls by dose curve; further: nearly all actives have a fitted effect of over 60% in size
Target sequence (P16066 whole entry, looked up): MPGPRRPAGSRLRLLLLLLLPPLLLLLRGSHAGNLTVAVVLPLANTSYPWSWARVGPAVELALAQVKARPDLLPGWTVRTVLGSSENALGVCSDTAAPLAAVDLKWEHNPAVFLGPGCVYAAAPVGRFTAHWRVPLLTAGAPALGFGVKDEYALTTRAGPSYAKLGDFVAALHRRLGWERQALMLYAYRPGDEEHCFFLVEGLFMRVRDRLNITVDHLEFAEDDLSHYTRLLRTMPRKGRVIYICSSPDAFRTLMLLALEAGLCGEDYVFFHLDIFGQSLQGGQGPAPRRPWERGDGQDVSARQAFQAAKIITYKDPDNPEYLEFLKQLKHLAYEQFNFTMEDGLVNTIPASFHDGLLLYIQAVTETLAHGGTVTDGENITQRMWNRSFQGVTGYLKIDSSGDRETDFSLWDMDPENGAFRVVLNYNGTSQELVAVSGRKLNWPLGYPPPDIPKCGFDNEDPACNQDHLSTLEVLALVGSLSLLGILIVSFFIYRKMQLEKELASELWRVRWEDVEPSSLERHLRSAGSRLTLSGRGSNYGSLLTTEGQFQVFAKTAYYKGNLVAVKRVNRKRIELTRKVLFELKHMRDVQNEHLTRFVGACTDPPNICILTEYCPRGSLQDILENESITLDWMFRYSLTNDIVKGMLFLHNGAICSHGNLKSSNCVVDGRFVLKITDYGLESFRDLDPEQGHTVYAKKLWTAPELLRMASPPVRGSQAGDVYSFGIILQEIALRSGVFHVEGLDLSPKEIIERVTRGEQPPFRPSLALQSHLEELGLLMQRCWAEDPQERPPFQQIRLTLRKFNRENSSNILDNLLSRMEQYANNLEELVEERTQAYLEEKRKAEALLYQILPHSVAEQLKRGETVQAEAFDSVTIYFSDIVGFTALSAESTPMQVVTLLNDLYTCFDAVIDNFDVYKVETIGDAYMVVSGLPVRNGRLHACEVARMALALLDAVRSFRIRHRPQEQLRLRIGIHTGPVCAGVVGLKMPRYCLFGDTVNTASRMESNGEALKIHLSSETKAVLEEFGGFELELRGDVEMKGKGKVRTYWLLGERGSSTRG
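HEK293 cells stably expressing human Npr1 and cGMP GloSensor pGS-40F, loaded 2 h with 2% GloSensor reagent, given compound 30 min at room temperature. Luminescence read before and 20 min after 0.1 nM hNppA.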
* marks the source's active call; other numbers are inactive results; [ ] = remark or other dose. Unless noted, the call rests on the fitted dose curve; in most records, active means well fitted curve in the direction sought with a large enough effect; inconclusive means small, poorly fitted or top-dose-only effect, or another doubt; inactive means no such curve, though single readings can be large; an effect the other way counts as inactive or inconclusive. On the % scale 0 is the no-effect control and ±100 the full control effect; potency means the concentration at half of the fitted maximal effect.

CN(Cc1ccc(-c2ccccc2)cc1)Cc1nccs1 was read as 3T3 cytotox inconclusive, FLuc inh 45µM*, HEK293 tox inconclusive and hNpr1 antagonist 10µM*.
`O=C(NC1CCN(c2cc(-c3ccc(F)cc3)[nH]n2)C1)c1cccc(Cl)c1` (configuration not stated) gave 3T3 cytotox inconclusive, FLuc inh inactive, HEK293 tox inconclusive and hNpr1 antagonist -16%.
Screening COc1ccccc1CC(=O)N1CCCc2ncc(C(=O)N3CCCC[C@@H]3c3ccccc3)cc21 returned 3T3 cytotox -18%, FLuc inh inactive, HEK293 tox inconclusive and hNpr1 antagonist -2%.
`O=C(NCC1Cn2cccc2CN1Cc1ccccc1)c1ccc2cc[nH]c2c1` (configuration not stated) gave 3T3 cytotox inconclusive, FLuc inh inactive, HEK293 tox 79µM* and hNpr1 antagonist -12%.
`CCOc1ccc(C(=O)NC2CCN(c3cc(-c4ccc(F)cc4)[nH]n3)CC2)cc1OCC` gave 3T3 cytotox inconclusive, FLuc inh inactive, HEK293 tox 40µM* and hNpr1 antagonist 3%.
`Cc1noc(C)c1-c1ccc2c(n1)CN(Cc1ccc(C(F)(F)F)cc1)C(=O)CO2` gave 3T3 cytotox inconclusive, FLuc inh inactive, HEK293 tox inconclusive and hNpr1 antagonist -24%[70.6 µM].
Cc1ccc(-c2cc(C(=O)N3CCC(Cc4nncn4C(C)C)CC3)c3ccccc3n2)cc1C was read as 3T3 cytotox inconclusive, FLuc inh 5.6µM*, HEK293 tox 13µM* and hNpr1 antagonist -27%.
CN1CCc2c([nH]c3ccccc23)C12CCN(C(=O)C1CCC1)CC2 was read as 3T3 cytotox -11%, FLuc inh inactive, HEK293 tox -9% and hNpr1 antagonist -1%.
C#CCNC(=O)C1CCCN(c2ccnc3ccnn23)C1 (configuration not stated) was read as 3T3 cytotox -11%[138 µM] and HEK293 tox -3%[172 µM].
COc1ccccc1C(=O)N1CCCN(c2cc(-c3ccc(F)cc3)[nH]n2)CC1 was read as 3T3 cytotox inconclusive, FLuc inh inactive, HEK293 tox inconclusive and hNpr1 antagonist -12%.
For CC(C)(C)C(=O)NCC1CCN(Cc2nc(-c3ccccc3)no2)C1 (configuration not stated) the results were 3T3 cytotox -23%, FLuc inh inactive, HEK293 tox -8% and hNpr1 antagonist 0%.
`Cc1ccc(C(=O)NC2CCCN(CCn3nc4n(c3=O)CCCC4)C2)cc1` (configuration not stated) gave 3T3 cytotox -16% and HEK293 tox -11%.
COC(=O)[C@@H]1Cc2ncn(Cc3ccccc3)c2CN1S(=O)(=O)c1cccc(C(F)(F)F)c1 was read as 3T3 cytotox inconclusive, FLuc inh inactive, HEK293 tox inconclusive and hNpr1 antagonist -5%.
`CC(C)c1ccc(CNC(=O)c2cc3n(n2)CC(c2ccc4c(c2)OCO4)OC3)cc1` (configuration not stated) gave 3T3 cytotox inconclusive, FLuc inh inactive, HEK293 tox 40µM* and hNpr1 antagonist -19%.
CO[C@H]1[C@H](NC(=O)c2sccc2Cl)c2ccccc2C12CCNCC2 was read as 3T3 cytotox 1%, FLuc inh inactive, HEK293 tox 0% and hNpr1 antagonist 1%.
For Cc1ccc(-c2cccc(CN3CCCC3C(=O)NC3CC3)c2)cc1Cl (configuration not stated) the results were 3T3 cytotox 35µM* and HEK293 tox 32µM*.
`CC(=O)N1CCN(Cc2ccccc2-c2cccnc2)CC1` gave 3T3 cytotox -13%[138 µM] and HEK293 tox -1%[172 µM].
COc1ccc(CC(=O)NCCNC(=O)c2cccc(-c3ccsc3)c2)cc1 was read as 3T3 cytotox -13% and HEK293 tox -26%.
For CN(Cc1cccc(C(F)(F)F)c1)C(=O)Nc1ccc(Cl)cc1 the results were 3T3 cytotox 20µM*, FLuc inh inactive, HEK293 tox 40µM* and hNpr1 antagonist -7%.
`CC(C)[C@@H]1C[C@@H]2C[C@@H](NCc3ccccc3)C[C@]2(c2ccccc2)CO1` gave 3T3 cytotox inconclusive and HEK293 tox 79µM*.
Screening CCOC(=O)C1CCCN(C(=O)C2CC(c3ccccc3)CN(C(=O)c3cccc(F)c3)C2)C1 (configuration not stated) returned 3T3 cytotox inconclusive, FLuc inh inactive, HEK293 tox inconclusive and hNpr1 antagonist 3%.
C#CCNC(=O)[C@@H]1Cc2cn(Cc3ccncc3)c3cccc(c23)[C@H](CC(C)C)N1 was read as 3T3 cytotox 89µM*, FLuc inh inactive, HEK293 tox 45µM* and hNpr1 antagonist -10%[70.6 µM].

Assay outcomes: PubChem BioAssay, National Center for Advancing Translational Sciences (NCATS)
